Structures can show the parent of a compound that is named as a salt.
Key:
Experiment in all cases: Euclidean distance of Cell Painting phenotypic profile (signed KS, 77 features) to DMSO centroid (dimensionless distance); 5 or 10 uM (library dependent); higher = stronger phenotypic change vs DMSO (phenoactivity)
Conditions in all cases: 48 h
786-O = tested on: 786-O
Procedure, shortened: (§1)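 Harmony extracted 77 features from 20X confocal images (9 fields/well) of stained cells, scoring each as a signed Kolmogorov-Smirnov statistic against same-plate vehicle wells. The cells, five cancer lines and a healthy fibroblast line, had received library compounds for 48 h at 10 or 5 uM depending on library, with 0.1% DMSO final. Phenoactivity is the Euclidean distance from each plate-position-corrected, correlation-weighted, top-dose replicate-averaged profile to the median vehicle profile.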

A549 = tested on: A549
Procedure, shortened: as §1

FB = tested on: FB
Procedure, shortened: as §1

HEPG2 = tested on: HEPG2
Procedure, shortened: as §1

OVCAR4 = tested on: OVCAR4
Procedure, shortened: as §1

DU145 = tested on: DU145
Procedure, shortened: as §1

Row | Compound | Euclidean distance (786-O) | Euclidean distance (A549) | Euclidean distance (FB) | Euclidean distance (HEPG2) | Euclidean distance (OVCAR4) | Euclidean distance (DU145)
1 | CN(C(=O)c1ccc(F)cc1C(F)(F)F)C1CCN(c2nnc(-c3ccnn3C)c3ccccc23)CC1 | 1.45 | 0.959 | 1.03 | 1 | 1.53 | 
2 | Cc1cc2c(s1)Nc1ccccc1N=C2N1CCN(C)CC1 [Olanzapine] | 1.03 | 1.01 | 1.48 | 0.621 | 1.61 | 
3 | CCN(CC)C(=O)c1cccnc1 [Nikethamide] | 1.44 | 1.13 | 1.17 | 0.66 | 1.38 | 
4 | CCOC(=O)C1=C(C)NC(C)=C(C(=O)OC)C1c1cccc(Cl)c1Cl (stereo not given) [Felodipine] | 1.02 | 1.19 | 0.651 | 0.85 | 0.942 | 
5 | C[C@@H]1C(=O)O[C@H]2C[C@@]34[C@H]5C[C@@H](C(C)(C)C)[C@]36[C@@H](OC(=O)[C@@H]6O)O[C@@]4(C(=O)O5)[C@]21O [Ginkgolide A] | 0.788 | 1.51 | 1.46 |  | 1.21 | 1.93
6 | C[C@@H]1CCC[C@H](C)N1NC(=O)c1ccc(Cl)c(S(N)(=O)=O)c1 [Clopamide] | 1.15 | 1.14 | 0.969 | 0.528 | 1.14 | 
7 | CCc1cc2c(cc1N1CCC(N3CCOCC3)CC1)C(C)(C)c1[nH]c3cc(C#N)ccc3c1C2=O [Alectinib hydrochloride] | 1.42 | 2.36 | 1.91 | 0.611 | 1.42 | 
8 | COc1cc2ccc(=O)oc2cc1O [Scopoletin] | 1.25 | 0.713 | 0.934 | 0.82 | 1.3 | 
9 | CC(C)C(=O)Nc1ccc([N+](=O)[O-])c(C(F)(F)F)c1 [Flutamide] | 0.873 | 0.771 | 1.09 | 0.723 | 1.99 | 
10 | CCC(=O)NCC[C@@H]1CCc2ccc3c(c21)CCO3 [Ramelteon] | 1.15 | 0.978 | 0.887 | 1.02 | 1.07 | 
11 | N#C[C@@H]1C[C@@H]2C[C@@H]2N1C(=O)[C@@H](N)C12CC3CC(CC(O)(C3)C1)C2 [Saxagliptin hydrate] | 0.976 | 0.951 | 0.817 | 0.598 | 1.53 | 
12 | C=CC(=O)N1CC/C(=C\c2ccc(F)c([N+](=O)[O-])c2)C(=O)/C(=C/c2ccc(F)c([N+](=O)[O-])c2)C1 | 6.18 | 5.03 | 5.74 | 5.06 | 6.21 | 
13 | CNC(=O)c1cc(COc2nnc(Nc3ccc(Cl)cc3)c3ccoc23)ccn1 [Telatinib] | 1.21 | 0.814 | 2.01 | 1.41 | 1.74 | 
14 | O=C(CCCN1CCC(O)(c2ccc(Cl)cc2)CC1)c1ccc(F)cc1 [Haloperidol] | 1.27 | 0.777 | 1.09 | 1.04 | 1.95 | 
15 | NC(=O)c1nc(F)cnc1O [Favipiravir (T-705)] | 0.685 | 0.513 | 0.835 | 0.762 | 0.894 | 
16 | CC(=O)c1cc2c(o1)C(=O)c1ccccc1C2=O [Napabucasin] | 2.96 | 3.97 | 3.91 | 3.62 | 5.51 | 
17 | CN1CC[C@@H](NC(=O)Nc2ccc(C#N)cc2)C[C@@H]1c1nc2ccccc2[nH]1 | 2.28 | 1.79 | 3.81 | 1.1 | 1.73 | 
18 | Cc1ccsc1C(=CCCN1CCC[C@@H](C(=O)O)C1)c1sccc1C [Tiagabine] | 0.676 | 0.377 | 0.779 | 0.574 | 1.14 | 
19 | CC(C)(C)CC(C)(C)c1ccc(O)c(Cc2ccc(Cl)cc2Cl)c1 [Clofoctol] | 1.64 | 1.84 | 1.21 | 0.886 | 1.7 | 
20 | Clc1ccc(COC(Cn2ccnc2)c2ccc(Cl)cc2Cl)c(Cl)c1 (stereo not given) [Miconazole Nitrate] | 1.25 | 1.35 | 0.864 | 0.872 | 0.979 | 
21 | CC(C)(C)c1ccc(C(=O)CCCN2CCC(OC(c3ccccc3)c3ccccc3)CC2)cc1 [Ebastine] | 1.64 | 1.24 | 1.83 | 0.905 | 1.22 | 
22 | CN(C)CCOC(c1ccccc1)c1ccccc1 [Diphenhydramine HCl] | 0.916 | 0.411 | 0.777 | 0.793 | 0.518 | 
23 | CCOCCn1c(N2CCCN(C)CC2)nc2ccccc21 [Emedastine] | 0.676 | 0.686 | 0.988 | 0.905 | 0.553 | 
24 | CCOC(=O)N[C@@H]1CC[C@@H]2[C@@H](C1)C[C@H]1C(=O)O[C@H](C)[C@H]1[C@H]2/C=C/c1ccc(-c2cccc(F)c2)cn1 [Vorapaxar] | 1.81 | 1.29 | 2.37 | 1.49 | 1.31 | 
25 | CC1(C)[C@H](C(=O)O)N2C(=O)C[C@H]2S1(=O)=O [Sulbactam sodium] | 0.743 | 0.526 | 0.933 | 0.675 | 0.666 | 

Row | Compound | Euclidean distance (786-O) | Euclidean distance (A549) | Euclidean distance (FB) | Euclidean distance (HEPG2) | Euclidean distance (OVCAR4) | Euclidean distance (DU145)
26 | CCN(CC)CCOc1ccc(C(=C(Cl)c2ccccc2)c2ccccc2)cc1 [Clomifene citrate] | 4.89 | 3.99 | 3.36 | 4.07 | 3.4 | 
27 | Cc1cccn2c(=O)c(-c3nnn[nH]3)cnc12 [Pemirolast potassium] | 1.31 | 0.747 | 0.893 | 0.682 | 1.05 | 
28 | O=c1c(-c2ccc(O)cc2)coc2c([C@@H]3O[C@H](CO)[C@@H](O)[C@H](O)[C@H]3O)c(O)ccc12 [Puerarin] | 0.929 | 0.728 | 0.661 | 0.584 | 1.35 | 
29 | COCCCOc1cc(C[C@@H](C[C@H](N)[C@@H](O)C[C@H](C(=O)NCC(C)(C)C(N)=O)C(C)C)C(C)C)ccc1OC [Aliskiren Hemifumarate] | 0.778 | 0.371 | 0.622 | 0.506 | 0.752 | 
30 | O=C(C1CCCCC1)N1CC(=O)N2CCc3ccccc3C2C1 (stereo not given) [Praziquantel] | 0.868 | 0.773 | 0.97 | 0.33 | 1.36 | 
31 | C[C@]12C=CC(=O)C=C1CC[C@@H]1[C@@H]2C(=O)C[C@@]2(C)[C@H]1CC[C@]2(O)C(=O)CO [Prednisone] | 2.09 | 2.37 | 2.39 | 1.49 | 2.03 | 
32 | Cc1nnc(C(=O)NC(C)(C)c2nc(C(=O)NCc3ccc(F)cc3)c(O)c(=O)n2C)o1 [Raltegravir potassium] | 1.12 | 0.895 | 1.33 | 0.632 | 1.04 | 
33 | C[C@@H]1CN(c2c(F)c(N)c3c(=O)c(C(=O)O)cn(C4CC4)c3c2F)C[C@H](C)N1 [Sparfloxacin] | 0.878 | 1.28 | 0.552 | 0.632 | 1.26 | 
34 | CCc1ccc(Cc2ccc3c(c2)[C@]2(OC3)O[C@H](CO)[C@@H](O)[C@H](O)[C@H]2O)cc1 [Tofogliflozin(CSG 452)] | 1.15 | 1.03 | 0.713 | 0.386 | 1.56 | 
35 | Cn1ccnc1S [Methimazole] | 1.71 | 1.61 | 2.81 | 1.08 | 2.25 | 
36 | CN[C@@H](C)C(=O)N[C@H](C(=O)N1CCC[C@H]1c1nc(C(=O)c2ccc(F)cc2)cs1)C1CCCCC1 | 1.14 | 1.17 | 1.22 | 1.51 | 2.13 | 
37 | CC1(C)S[C@@H]2[C@H](NC(=O)C(C(=O)O)c3ccccc3)C(=O)N2[C@H]1C(=O)O (stereo not given in full) [Carbenicillin disodium] | 1.39 | 1.07 | 0.969 | 0.836 | 1.76 | 
38 | Nc1ccc(S(=O)(=O)Nc2nccs2)cc1 [Sulfathiazole] | 0.815 | 0.811 | 0.62 | 0.824 | 0.818 | 
39 | O=C1c2ccccc2C(=O)C1c1ccccc1 [Phenindione] | 0.966 | 1.04 | 1.16 | 0.74 | 1.1 | 
40 | O=c1[nH]nc2c3c(cccc13)N=C(CN1Cc3ccccc3C1)N2 | 0.985 | 1.29 | 1.31 | 2.35 | 1.42 | 
41 | CNC(=O)c1ccc(Nc2ncc(C(F)(F)F)c(NCc3nccnc3N(C)S(C)(=O)=O)n2)cc1 | 1.58 | 1.6 | 2.06 | 0.842 | 1.85 | 
42 | CC(=O)[C@@]1(O)CC[C@H]2[C@@H]3CCC4=CC(=O)CCC4=C3[C@@H](c3ccc(N(C)C)cc3)C[C@@]21C [Ulipristal] | 0.949 | 1.22 | 1.05 | 1.13 | 0.761 | 
43 | OCCOCCN1CCN(C2=Nc3ccccc3Sc3ccccc32)CC1 [Quetiapine] | 0.8 | 0.671 | 0.864 | 1.02 | 0.901 | 
44 | Nc1ccc(S(=O)(=O)Nc2ccccn2)cc1 [Sulfapyridine] | 0.73 | 1.12 | 0.894 | 0.884 | 1.27 | 
45 | c1ccc(C2CN3CCSC3=N2)cc1 (stereo not given) [Tetramisole HCl] | 1.45 | 0.708 | 1.19 | 1.31 | 1.25 | 
46 | C=C(NC(=O)C(=C)NC(=O)c1csc(C2=N[C@@H]3c4csc(n4)[C@H]4NC(=O)c5csc(n5)[C@H]([C@](C)(O)[C@@H](C)O)NC(=O)[C@H]5CSC(=N5)/C(=C/C)NC(=O)[C@H]([C@@H](C)O)NC(=O)c5csc(n5)[C@]3(CC2)NC(=O)[C@H](C)NC(=O)C(=C)NC(=O)[C@H](C)NC(=O)[C@H]([C@@H](C)CC)N[C@@H]2C=Cc3c([C@H](C)O)cc(nc3[C@H]2O)C(=O)O[C@@H]4C)n1)C(N)=O [Thiostrepton] | 4.46 | 2.6 | 4.95 | 4.36 | 2.62 | 
47 | C[C@]12C=CC(=O)N[C@@H]1CC[C@@H]1[C@@H]2CC[C@]2(C)[C@@H](C(=O)Nc3cc(C(F)(F)F)ccc3C(F)(F)F)CC[C@@H]12 [Dutasteride] | 1.17 | 1.7 | 1.03 | 0.422 | 1.01 | 
48 | Cc1nnc(SCC2=C(C(=O)O)N3C(=O)[C@@H](NC(=O)Cn4cnnn4)[C@H]3SC2)s1 [Cefazolin] | 1.28 | 0.455 | 1.6 | 0.891 | 1.58 | 
49 | CCOC(=O)[N-]c1c[n+](N2CCOCC2)no1 [Molsidomine] | 0.969 | 1.06 | 0.842 | 0.73 | 1.63 | 
50 | CCC1(c2ccccc2)C(=O)NCNC1=O [Primidone] | 1.2 | 0.708 | 1.19 | 0.442 | 2.2 | 

From the supplement of paper PMC10127200
